A number with no mark means an inactive call. Results filed as inconclusive are left out. Where a call stands in place of a potency, no number is given. Calls of active or inactive are those of the source. Unless noted, calls come from the whole dose curve.
Experiments:
[1] = Nuclear factor erythroid 2-related factor 2/antioxidant responsive element (Nrf2/ARE) small molecule agonists: qHTS cell viability counter screen in human keratinocytes (AID 1919968; active = well fitted curve in the direction sought with a large enough effect in the repeat runs; an effect the other way counts as inactive or inconclusive; note: nearly all actives have a fitted effect of over 55% in size)
Method in brief: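 After a 5 h attachment period, ARE-reporter keratinocytes were dosed with compounds in DMSO and then cultured 23 h at 37 C. Cell viability came from CellTiter-Fluor signal read after a further 1 h.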

[2] = Nuclear factor erythroid 2-related factor 2/antioxidant responsive element (Nrf2/ARE) small molecule agonists: luciferase reporter gene qHTS assay in human keratinocytes (AID 1919969); note: nearly all actives have a fitted effect of over 35% in size; note: potency is the fitted concentration of half-maximal effect
[3] = target: Gonadotropin-releasing hormone receptor (Homo sapiens) (UniProt P30968); experiment: Human gonadotropin-releasing hormone receptor (GnRHR) small molecule agonists, calcium flux assay in GnRHR-HEK293 cells (AID 1920063); note: nearly all actives have a fitted effect of over 35% in size
Gonadotropin-releasing hormone receptor (Homo sapiens), sequence (P30968 whole entry, looked up): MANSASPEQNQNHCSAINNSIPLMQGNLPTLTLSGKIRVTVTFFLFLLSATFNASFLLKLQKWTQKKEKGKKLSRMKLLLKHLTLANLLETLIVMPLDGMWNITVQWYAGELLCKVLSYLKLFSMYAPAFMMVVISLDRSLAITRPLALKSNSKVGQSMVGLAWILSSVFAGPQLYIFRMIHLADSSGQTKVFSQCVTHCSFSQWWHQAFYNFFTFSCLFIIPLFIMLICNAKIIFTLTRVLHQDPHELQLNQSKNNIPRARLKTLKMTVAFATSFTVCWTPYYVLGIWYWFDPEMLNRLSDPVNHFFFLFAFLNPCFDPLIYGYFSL
Method in brief: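 We seeded human GnRHR-expressing HEK293 cells for 18 hours, loaded them with calcium dye for an hour at 37 C, added test compounds, and recorded fluorescence intensity kinetically for three minutes.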

[4] = target: KiSS-1 receptor (Homo sapiens) (UniProt Q969F8); experiment: Human kisspeptin (KISS1R) small molecule agonists, calcium flux assay in KISS1R-HEK293 cells (AID 1920064; active = well fitted curve in the direction sought with a large enough effect in the repeat runs; an effect the other way counts as inactive or inconclusive)
KiSS-1 receptor (Homo sapiens), sequence (Q969F8 whole entry, looked up): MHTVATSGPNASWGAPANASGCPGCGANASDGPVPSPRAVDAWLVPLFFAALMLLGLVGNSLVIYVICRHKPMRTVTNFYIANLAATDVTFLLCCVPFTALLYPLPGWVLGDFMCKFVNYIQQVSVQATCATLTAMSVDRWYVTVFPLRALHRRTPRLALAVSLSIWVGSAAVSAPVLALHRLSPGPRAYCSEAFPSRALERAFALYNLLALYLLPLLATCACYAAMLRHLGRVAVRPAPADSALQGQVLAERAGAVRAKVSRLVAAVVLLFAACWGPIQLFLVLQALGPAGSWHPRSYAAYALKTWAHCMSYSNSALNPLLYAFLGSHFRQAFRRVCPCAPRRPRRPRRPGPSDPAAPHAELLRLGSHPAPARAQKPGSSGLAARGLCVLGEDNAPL
Method in brief: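 Kinetic calcium assay, 1 s sampling over 3 min at Ex/Em 480/540, in HEK293 cells engineered with human KISS1R; compounds delivered in DMSO after 1 h dye loading.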

[5] = G protein-coupled receptor (GPCR) small molecule agonists, calcium flux assay: HEK293 wild type cell line counter screen (AID 1920065)
Method in brief: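 Calcium-sensitive dye, loaded 1 h at 37 C into cells cultured 18 h, reports compound-evoked calcium release as fluorescence (Ex/Em 480/540), measured over 3 min. Agonist mode; 15-point titrations, triplicate.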

[6] = p53 small molecule agonists, cell-based qHTS assay with human liver microsomes: qHTS cell viability counter screen (AID 1963579); note: nearly all actives have a fitted effect of over 45% in size
Method in brief: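 Metabolically activated exposure: compounds, human liver microsomes and NADPH (0.5 mg/mL final apiece) were added to p53RE-bla cells seeded 5 h earlier, left 16 h at 37 C, and then assessed for viability by CellTiter-Glo luminescence.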

[7] = p53 small molecule agonists, cell-based qHTS assay with rat liver microsomes: qHTS cell viability counter screen (AID 1963580); note: nearly all actives have a fitted effect of over 45% in size
Method in brief: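 HCT-116 p53RE-bla, 4,000 cells/well, 5 h pre-incubation; cpd + rat liver microsomes 0.5 mg/mL + NADPH 0.5 mg/mL (final); 16 h, 37 C; CellTiter-Glo, 30 min RT; luminescence.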

[8] = p53 small molecule agonists, cell-based qHTS assay: qHTS cell viability counter screen (AID 1963581); note: nearly all actives have a fitted effect of over 45% in size
Method in brief: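 Following 5 h attachment, HCT-116 p53RE-bla cells took up compound for 16 h at 37 C; the reporter was read with B/G FRET substrate (2 h RT), and viability then via CellTiter-Glo ATP luminescence.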

[9] = target: 5-hydroxytryptamine receptor 2A (Homo sapiens) (UniProt P28223); experiment: 5-hydroxytryptamine receptor 2A (HTR2A) small molecule antagonists, cell-based qHTS assay (AID 1963586); note: nearly all actives have a fitted effect of over 45% in size
5-hydroxytryptamine receptor 2A (Homo sapiens), sequence (P28223 whole entry, looked up): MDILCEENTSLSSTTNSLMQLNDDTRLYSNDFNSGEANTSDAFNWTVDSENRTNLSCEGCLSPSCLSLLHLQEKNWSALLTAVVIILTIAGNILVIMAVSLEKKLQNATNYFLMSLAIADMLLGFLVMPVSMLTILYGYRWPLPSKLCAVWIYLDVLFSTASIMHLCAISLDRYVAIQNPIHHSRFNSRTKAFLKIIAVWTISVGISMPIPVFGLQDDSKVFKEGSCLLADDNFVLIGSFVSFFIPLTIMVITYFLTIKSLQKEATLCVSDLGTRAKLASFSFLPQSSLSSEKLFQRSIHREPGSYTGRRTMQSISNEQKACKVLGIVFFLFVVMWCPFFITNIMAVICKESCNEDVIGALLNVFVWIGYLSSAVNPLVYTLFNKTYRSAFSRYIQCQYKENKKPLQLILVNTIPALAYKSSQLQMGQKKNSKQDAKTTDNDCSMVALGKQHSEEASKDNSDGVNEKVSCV
Method in brief: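 Antagonist-mode intracellular calcium assay: DOI (4 nM) added after 5 min compound pre-incubation at room temperature to dye-loaded HTR2A-CHO cells. Fluorescence followed for 3 min, sampled every second.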

[10] = target: 5-hydroxytryptamine receptor 2A (Homo sapiens) (UniProt P28223); experiment: 5-hydroxytryptamine receptor 2A (HTR2A) small molecule agonists, cell-based qHTS assay (AID 1963587); note: nearly all actives have a fitted effect of over 30% in size
Method in brief: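 Kinetic calcium-flux fluorescence (2 min, 1 sec intervals) after compound addition in agonist mode. HTR2A-CHO cells were cultured 18 h, then dye-loaded 1 h at 37 C.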

[11] = target: Muscarinic acetylcholine receptor M1 (Homo sapiens) (UniProt P11229); experiment: Cholinergic receptor muscarinic 1 (CHRM1) small molecule antagonists, cell-based qHTS assay (AID 1963588); note: nearly all actives have a fitted effect of over 40% in size; note: potency is the fitted concentration of half-maximal effect
Muscarinic acetylcholine receptor M1 (Homo sapiens), sequence (P11229 whole entry, looked up): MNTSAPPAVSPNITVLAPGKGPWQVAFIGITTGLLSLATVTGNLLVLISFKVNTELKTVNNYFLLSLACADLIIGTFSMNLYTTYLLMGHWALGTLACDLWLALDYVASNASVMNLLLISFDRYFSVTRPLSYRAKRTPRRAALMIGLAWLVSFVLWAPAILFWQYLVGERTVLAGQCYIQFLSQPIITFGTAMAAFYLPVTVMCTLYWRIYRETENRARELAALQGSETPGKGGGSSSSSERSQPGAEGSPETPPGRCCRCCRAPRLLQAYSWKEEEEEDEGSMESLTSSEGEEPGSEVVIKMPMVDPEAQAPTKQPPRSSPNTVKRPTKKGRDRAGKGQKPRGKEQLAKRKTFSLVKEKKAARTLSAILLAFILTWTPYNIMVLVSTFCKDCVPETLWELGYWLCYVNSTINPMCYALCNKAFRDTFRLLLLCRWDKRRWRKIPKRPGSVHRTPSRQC
Method in brief: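 CHRM1-CHO calcium-flux assay, antagonist mode. Cells were seeded 18 h, dye-loaded 1 h at 37 C and given compound for 5 min at RT, then acetylcholine was added at 50nM. FDSS fluorescence was read 3 min; 15 concentrations, three runs.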

[12] = target: Muscarinic acetylcholine receptor M1 (Homo sapiens) (UniProt P11229); experiment: Cholinergic receptor muscarinic 1 (CHRM1) small molecule agonists, cell-based qHTS assay (AID 1963589); note: nearly all actives have a fitted effect of over 35% in size
Method in brief: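 Measures agonist-induced intracellular calcium rise. Stable human CHRM1 CHO line, 1 h dye load at 37 C, compounds from DMSO, kinetic fluorescence read.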

[13] = cAMP Responsive Elements (CRE) small molecule agonists, cell-based qHTS assay (AID 1963590)
Method in brief: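 A CRE-responsive beta-lactamase reporter in HEK 293T cells was used. Treatment ran 3 h at 37 C; detection used LiveBLAzer B/G FRET substrate for 2 h at room temperature.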

[14] = cAMP Responsive Elements (CRE) small molecule antagonists, cell-based qHTS assay (AID 1963591; active = well fitted inhibition curve with a large enough effect in the signal ratio in the repeat runs, not every such curve was filed as active; the % refers to the signal ratio)
Method in brief: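 HEK293T cells carrying a CRE-driven beta-lactamase reporter receive compound and NKH477 (0.25 uM final) for 3 h. Fluorescence from LiveBLAzer B/G FRET substrate is read after 2 h at room temperature.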

[15] = target: Beta-2 adrenergic receptor (Homo sapiens) (UniProt P07550); experiment: Adrenergic beta2 receptor (ADRB2) small molecule antagonists, cell-based qHTS assay (AID 1963592); note: series mostly up to about 92 µM; nearly all actives have a fitted effect of over 50% in size
Beta-2 adrenergic receptor (Homo sapiens), sequence (P07550 whole entry, looked up): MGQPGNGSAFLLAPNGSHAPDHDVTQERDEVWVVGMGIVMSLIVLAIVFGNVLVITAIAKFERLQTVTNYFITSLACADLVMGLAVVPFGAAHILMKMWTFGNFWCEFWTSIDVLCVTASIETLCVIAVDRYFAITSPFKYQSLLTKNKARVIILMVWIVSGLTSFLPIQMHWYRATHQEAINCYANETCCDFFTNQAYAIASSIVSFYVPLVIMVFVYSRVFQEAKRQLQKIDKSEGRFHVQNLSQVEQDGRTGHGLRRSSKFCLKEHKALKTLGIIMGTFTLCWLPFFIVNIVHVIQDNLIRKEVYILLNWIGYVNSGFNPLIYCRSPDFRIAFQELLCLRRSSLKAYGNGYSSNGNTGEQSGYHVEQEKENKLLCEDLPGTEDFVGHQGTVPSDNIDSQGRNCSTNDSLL
Method in brief: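 Cells (CHO, stable ADRB2 overexpression) incubated 18-20hr at 37C; compounds added from DMSO; agonist mix (1nM isoproterenol, 100uM IBMX, 25uM Ro-20-1724) added; 0.5hr RT; d2-cAMP and anti-cAMP-cryptate added; 1hr RT; 665/615 nm read.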

[16] = p53 small molecule agonists, cell-based qHTS assay with rat liver microsomes (AID 1963578); note: potency is the fitted concentration of half-maximal effect
Method in brief: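 Agonist mode in p53RE-bla reporter cells, with compounds co-incubated 16 h at 37 C alongside 0.5 mg/mL rat liver microsomes and 0.5 mg/mL NADPH (final), followed by a 2 h LiveBLAzer detection step.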

[17] = target: Beta-2 adrenergic receptor (Homo sapiens) (UniProt P07550); experiment: Adrenergic beta2 receptor (ADRB2) small molecule agonists, cell-based qHTS assay (AID 1963593);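 note: CHO cells stably overexpressing human ADRB2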
Method in brief: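 CHO cells stably over-expressing ADRB2 were plated overnight at 37C, then dosed with compounds plus a stimulation mix containing 100uM IBMX and 25uM Ro-20-1724 for 0.5hr at room temperature. cAMP was measured by HTRF competition, 1hr.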

[18] = p53 small molecule agonists, cell-based qHTS assay (AID 1963582; active = well fitted activation curve with a large enough effect in the signal ratio in the repeat runs, not every such curve was filed as active; the % refers to the signal ratio)
Method in brief: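 In this cell-based concentration-response screen, a p53 response element drives beta-lactamase; cells received DMSO-borne compounds after 5 h culture and were incubated a further 16 h before FRET substrate development.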

[19] = target: D(2) dopamine receptor (Homo sapiens) (UniProt P14416); experiment: Dopamine D2 receptor (DRD2) small molecule agonists, cell-based qHTS assay (AID 1963594); note: nearly all actives have a fitted effect of over 35% in size
D(2) dopamine receptor (Homo sapiens), sequence (P14416 whole entry, looked up): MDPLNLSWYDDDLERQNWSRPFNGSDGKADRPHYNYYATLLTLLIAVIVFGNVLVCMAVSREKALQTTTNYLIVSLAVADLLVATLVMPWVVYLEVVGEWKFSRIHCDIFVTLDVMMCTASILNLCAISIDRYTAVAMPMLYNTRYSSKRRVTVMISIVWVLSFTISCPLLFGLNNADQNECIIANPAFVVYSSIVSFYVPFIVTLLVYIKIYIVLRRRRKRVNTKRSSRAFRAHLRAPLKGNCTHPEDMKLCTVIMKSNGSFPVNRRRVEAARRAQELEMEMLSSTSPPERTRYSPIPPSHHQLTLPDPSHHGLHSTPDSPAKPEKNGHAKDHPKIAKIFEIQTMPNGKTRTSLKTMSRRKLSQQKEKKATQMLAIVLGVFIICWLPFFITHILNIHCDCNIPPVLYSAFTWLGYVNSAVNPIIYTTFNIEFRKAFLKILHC
Method in brief: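 cAMP accumulation in DRD2-HEK293 cells measured by HTRF after 1 h detection; compounds added 10 min before NKH477 (200nM […]) forskolin-analogue stimulation, 30 min at room temperature, with Ro20-1724 present at 0.1 mM final.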

[20] = target: D(2) dopamine receptor (Homo sapiens) (UniProt P14416); experiment: Dopamine D2 receptor (DRD2) small molecule antagonists, cell-based qHTS assay (AID 1963595; active = well fitted inhibition curve with a large enough effect in the signal ratio in the repeat runs, with a control signal flat; the % refers to the signal ratio)
Method in brief: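 HEK293 cells stably expressing DRD2, preincubated with 0.1 mM Ro20-1724 and compounds 10 min, were stimulated with 200 nM NKH477 plus 12 nM quinpirole for 30 min at room temperature; cAMP measured by HTRF (665/620 nm).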

Structure (SMILES)	Potency [1]	Potency [2]	Potency [3]	Potency [4]	Potency [5]	Potency [6]	Potency [7]	Potency [8]	Potency [9]	Potency [10]	Potency [11]	Potency [12]	Potency [13]	Potency [14]	Potency [15]	Potency [16]	Potency [17]	Potency [18]	Potency [19]	Potency [20]
COC(=O)c1cc(Cl)cc(Cl)c1	inactive	inactive	inactive	inactive	inactive	inactive	inactive	inactive	inactive	inactive	inactive	inactive	inactive	inactive	inactive	–	–	–	–	–
Cc1ccc2nc(-c3ccc(N)cc3)sc2c1S(=O)(=O)O	inactive	10.7 µM (active)	inactive	inactive	inactive	–	inactive	inactive	inactive	inactive	inactive	inactive	–	–	inactive	17.9 µM (active)	inactive	–	–	–
CCc1cccc2c(CCO)c[nH]c12	inactive	inactive	inactive	inactive	inactive	–	inactive	inactive	inactive	inactive	inactive	inactive	–	inactive	inactive	inactive	inactive	inactive	inactive	inactive
Nc1nc2ccc(OC(F)(F)F)cc2s1	inactive	inactive	inactive	inactive	inactive	–	inactive	inactive	–	–	–	–	inactive	inactive	inactive	inactive	–	–	–	inactive
CC(C)(C)CCCCCCOC(=O)c1ccccc1C(=O)OCCCCCCC(C)(C)C	inactive	inactive	inactive	inactive	inactive	inactive	inactive	inactive	inactive	inactive	inactive	inactive	inactive	inactive	inactive	–	inactive	–	inactive	–
O=c1[nH]c2ccc(S(=O)CCN3CCC(Cc4ccc(F)cc4)CC3)cc2o1 (centres undefined)	inactive	61.1 µM (active)	inactive	inactive	inactive	–	inactive	–	inactive	inactive	14.9 µM (active)	inactive	–	–	inactive	inactive	inactive	inactive	–	–
CCCCN(CCO)CCCC	inactive	inactive	inactive	inactive	inactive	inactive	inactive	inactive	inactive	inactive	inactive	inactive	inactive	inactive	inactive	–	inactive	–	inactive	inactive
CCCCOC(=O)CCCCC(=O)OCCCC	inactive	inactive	inactive	inactive	inactive	inactive	inactive	inactive	inactive	inactive	inactive	inactive	inactive	inactive	inactive	–	inactive	–	inactive	inactive
CC(C)(C)Cl	inactive	inactive	inactive	inactive	inactive	inactive	inactive	inactive	inactive	inactive	inactive	inactive	inactive	inactive	inactive	–	inactive	–	inactive	inactive
CC/C=C/CCCCCCCCCCOC(C)=O	inactive	inactive	inactive	inactive	inactive	inactive	inactive	inactive	inactive	inactive	inactive	inactive	inactive	inactive	inactive	–	inactive	–	inactive	inactive
c1ccc(CN(Cc2ccccc2)Cc2ccccc2)cc1	inactive	54.4 µM (active)	inactive	inactive	inactive	inactive	inactive	inactive	inactive	inactive	inactive	inactive	inactive	inactive	inactive	–	inactive	–	inactive	inactive
NC(=O)c1ccccc1	inactive	inactive	inactive	inactive	inactive	inactive	inactive	inactive	inactive	inactive	inactive	inactive	inactive	inactive	inactive	–	inactive	–	inactive	inactive
CC(O)CC(C)O (centres undefined)	inactive	inactive	inactive	inactive	inactive	inactive	inactive	inactive	inactive	inactive	inactive	inactive	inactive	inactive	inactive	–	inactive	–	–	inactive
CCC(CC)CO	inactive	inactive	inactive	inactive	inactive	inactive	inactive	inactive	inactive	inactive	inactive	inactive	inactive	inactive	inactive	–	inactive	–	inactive	inactive
CC(=O)NNC(C)=O	inactive	inactive	inactive	inactive	inactive	inactive	inactive	inactive	inactive	inactive	inactive	inactive	inactive	inactive	inactive	–	inactive	–	inactive	inactive
CCCCCCC(=O)c1ccccc1	inactive	inactive	inactive	inactive	inactive	inactive	inactive	inactive	inactive	inactive	inactive	inactive	inactive	inactive	inactive	–	inactive	–	inactive	inactive

— PubChem BioAssay (Tox21)
